Test results taken from PubChem BioAssay AID1159580 (chemical genetic matrix, 2015).
Out of some 5,500 compounds screened, about 2,000 (36%) were called active. Another 18% or so got no clear call; they are omitted. Rule as the data show it: active = normalized growth mostly below about 0.91 (no sharp cut-off); inconclusive = no clear call, values can overlap the other calls; inactive = mostly above about 0.92. Some of the results follow.

Test: chemical genetic growth profiling, strain panel (AID 1159580);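 also: tested at 20 µM; growth read once vehicle control cultures reached saturation at 30 °C; 1 = growth at the plate median or of vehicle wells; lower values mean less growth of the strain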
Settings: growth OD

Measured: normalized growth

COc1cc([C@@H]2c3cc4c(cc3[C@H](OC(C)=O)[C@H]3COC(=O)[C@H]23)OCO4)cc(OC)c1OC
inactive: S. cerevisiae deletion strains, locus YJR066W, strain TOR1, stronger effect = lower value 0.932 | S. cerevisiae deletion strains, locus YKL009W, strain mrt4, stronger effect = lower value 0.972 | S. cerevisiae deletion strains, locus YKL068W, stronger effect = lower value 0.988 | S. cerevisiae deletion strains, locus YKL085W, strain MDH1 (second series), stronger effect = lower value 1 | S. cerevisiae deletion strains, locus YKL085W, strain MDH1, stronger effect = lower value 1 | S. cerevisiae deletion strains, locus YKL160W, strain elf1, stronger effect = lower value 0.999 | S. cerevisiae deletion strains, locus YKL190W, strain CNB1, stronger effect = lower value 1 | S. cerevisiae deletion strains, locus YKR001C, strain vps1, stronger effect = lower value 0.976 | S. cerevisiae deletion strains, locus YKR026C, strain gcn3, stronger effect = lower value 1.01 | S. cerevisiae deletion strains, locus YKR091W, strain srl3, stronger effect = lower value 1.01 | S. cerevisiae deletion strains, locus YLL001W, strain dnm1, stronger effect = lower value 1 | S. cerevisiae deletion strains, locus YLL026W, stronger effect = lower value 1.01 | S. cerevisiae deletion strains, locus YLL041C, strain sdh2, stronger effect = lower value 1.01 | S. cerevisiae deletion strains, locus YLR027C, strain aat2, stronger effect = lower value 1 | S. cerevisiae deletion strains, locus YLR039C, strain RIC1, stronger effect = lower value 0.954 | S. cerevisiae deletion strains, locus YLR058C, strain SHM2, stronger effect = lower value 0.998 | S. cerevisiae deletion strains, locus YLR102C, strain apc9, stronger effect = lower value 0.974 | S. cerevisiae deletion strains, locus YLR113W, strain HOG1, stronger effect = lower value 1.07 | S. cerevisiae deletion strains, locus YLR221C, strain rsa3, stronger effect = lower value 1.01 | S. cerevisiae deletion strains, locus YLR258W, strain gsy2, stronger effect = lower value 0.997 | S. cerevisiae deletion strains, locus YLR262C, strain YPT6 (second series), stronger effect = lower value 0.914 | S. cerevisiae deletion strains, locus YLR262C, strain YPT6, stronger effect = lower value 0.933 | S. cerevisiae deletion strains, locus YLR268W, strain sec22, stronger effect = lower value 0.984 | S. cerevisiae deletion strains, locus YLR320W, strain mms22, stronger effect = lower value 1 | S. cerevisiae deletion strains, locus YLR330W, strain CHS5, stronger effect = lower value 0.994 | S. cerevisiae deletion strains, locus YLR342W, strain FKS1 (second series), stronger effect = lower value 0.995 | S. cerevisiae deletion strains, locus YLR342W, strain FKS1, stronger effect = lower value 1.01 | S. cerevisiae deletion strains, locus YLR357W, strain rsc2, stronger effect = lower value 1.06 | S. cerevisiae deletion strains, locus YLR370C, strain arc18, stronger effect = lower value 1.01 | S. cerevisiae deletion strains, locus YLR371W, strain rom2, stronger effect = lower value 0.992 | S. cerevisiae deletion strains, locus YLR384C, strain iki3, stronger effect = lower value 1.02 | S. cerevisiae deletion strains, locus YLR418C, strain cdc73, stronger effect = lower value 0.971 | S. cerevisiae deletion strains, locus YML016C, strain PPZ1, stronger effect = lower value 0.997 | S. cerevisiae deletion strains, locus YML032C, strain rad52, stronger effect = lower value 0.97 | S. cerevisiae deletion strains, locus YML120C, strain ndi1, stronger effect = lower value 1 | S. cerevisiae deletion strains, locus YML124C, strain tub3, stronger effect = lower value 0.984 | S. cerevisiae deletion strains, locus YMR058W, strain fet3, stronger effect = lower value 1.01 | S. cerevisiae deletion strains, locus YMR078C, strain ctf18, stronger effect = lower value 0.99 | S. cerevisiae deletion strains, locus YMR125W, strain sto1, stronger effect = lower value 1.01 | S. cerevisiae deletion strains, locus YMR129W, stronger effect = lower value 1 | S. cerevisiae deletion strains, locus YMR205C, strain PFK2, stronger effect = lower value 1.02 | S. cerevisiae deletion strains, locus YMR223W, strain ubp8, stronger effect = lower value 0.974 | S. cerevisiae deletion strains, locus YMR231W, strain pep5, stronger effect = lower value 0.997 | S. cerevisiae deletion strains, locus YMR307W, strain GAS1, stronger effect = lower value 1.02 | S. cerevisiae deletion strains, locus YNL067W, strain RPL9B, stronger effect = lower value 1.01 | S. cerevisiae deletion strains, locus YNL071W, strain lat1, stronger effect = lower value 1.01 | S. cerevisiae deletion strains, locus YNL128W, strain TEP1, stronger effect = lower value 0.992 | S. cerevisiae deletion strains, locus YNL183C, strain NPR1, stronger effect = lower value 0.993 | S. cerevisiae deletion strains, locus YNL209W, strain ssb2, stronger effect = lower value 0.996 | S. cerevisiae deletion strains, locus YNL233W, strain BNI4, stronger effect = lower value 0.997 | S. cerevisiae deletion strains, locus YNL248C, strain rpa49, stronger effect = lower value 1.01 | S. cerevisiae deletion strains, locus YNL250W, strain rad50, stronger effect = lower value 0.985 | S. cerevisiae deletion strains, locus YNL271C, strain bni1, stronger effect = lower value 0.983 | S. cerevisiae deletion strains, locus YNL298W, strain CLA4, stronger effect = lower value 0.997 | S. cerevisiae deletion strains, locus YNL307C, strain MCK1, stronger effect = lower value 0.98 | S. cerevisiae deletion strains, locus YNL322C, strain KRE1 (second series), stronger effect = lower value 1.03 | S. cerevisiae deletion strains, locus YNR049C, strain mso1, stronger effect = lower value 1 | S. cerevisiae deletion strains, locus YNR052C, strain pop2, stronger effect = lower value 0.973 | S. cerevisiae deletion strains, locus YOL006C, strain TOP1, stronger effect = lower value 0.861 | S. cerevisiae deletion strains, locus YOL012C, strain htz1 1.23 | S. cerevisiae deletion strains, locus YOL147C, strain pex11, stronger effect = lower value 0.981 | S. cerevisiae deletion strains, locus YOR001W, strain rrp6, stronger effect = lower value 1 | S. cerevisiae deletion strains, locus YOR061W, strain CKA2, stronger effect = lower value 0.994 | S. cerevisiae deletion strains, locus YOR069W, strain VPS5, stronger effect = lower value 0.99 | S. cerevisiae deletion strains, locus YOR070C, strain gyp1, stronger effect = lower value 1.01 | S. cerevisiae deletion strains, locus YOR080W, strain dia2, stronger effect = lower value 1 | S. cerevisiae deletion strains, locus YOR083W, strain WHI5, stronger effect = lower value 1 | S. cerevisiae deletion strains, locus YOR106W, strain vam3, stronger effect = lower value 1.02 | S. cerevisiae deletion strains, locus YOR136W, strain idh2, stronger effect = lower value 0.98 | S. cerevisiae deletion strains, locus YOR144C, strain elg1, stronger effect = lower value 0.99 | S. cerevisiae deletion strains, locus YOR184W, strain ser1, stronger effect = lower value 1.01 | S. cerevisiae deletion strains, locus YOR231W, strain MKK1, stronger effect = lower value 0.972 | S. cerevisiae deletion strains, locus YOR265W, strain rbl2, stronger effect = lower value 1.01 | S. cerevisiae deletion strains, locus YOR270C, strain vph1, stronger effect = lower value 0.921 | S. cerevisiae deletion strains, locus YOR290C, strain snf2, stronger effect = lower value 1 | S. cerevisiae deletion strains, locus YOR316C, strain cot1, stronger effect = lower value 0.992 | S. cerevisiae deletion strains, locus YPL051W, strain arl3, stronger effect = lower value 1 | S. cerevisiae deletion strains, locus YPL078C, strain atp4, stronger effect = lower value 0.998 | S. cerevisiae deletion strains, locus YPL106C, strain sse1, stronger effect = lower value 1.02 | S. cerevisiae deletion strains, locus YPL240C, strain hsp82, stronger effect = lower value 1.01 | S. cerevisiae deletion strains, locus YPL256C, strain CLN2, stronger effect = lower value 0.986 | S. cerevisiae deletion strains, locus YPR119W, strain clb2, stronger effect = lower value 0.986 | S. cerevisiae deletion strains, locus YPR141C, strain kar3, stronger effect = lower value 0.98 | S. cerevisiae deletion strains, locus YPR163C, strain tif3, stronger effect = lower value 0.991 | S. cerevisiae deletion strains, locus YPR167C, strain met16, stronger effect = lower value 0.969 | S. cerevisiae deletion strains, strain wtn01, stronger effect = lower value 1 | S. cerevisiae strains, strain wild type, stronger effect = lower value 1
